Measured values reported in the supplement of paper PMC11732987, “Enantioselective OTUD7B fragment discovery through chemoproteomics screening and high-throughput optimisation” (Communications Chemistry, 2025).

Tests used:
Assay in all cases: log2 ratio of Biotin-Ahx-Ub-VS probe labelling (fragment/DMSO); higher = less target engagement (more negative = stronger competition), active = hit call of the paper (q ≤ 0.05, log2 ratio ≤ -1)
Details in all cases: compound concentration: 200 uM; treatment time: 3 h
[1] = molecular target: T1, USP42 (UniProt Q9H9J4)
T1 sequence (whole entry): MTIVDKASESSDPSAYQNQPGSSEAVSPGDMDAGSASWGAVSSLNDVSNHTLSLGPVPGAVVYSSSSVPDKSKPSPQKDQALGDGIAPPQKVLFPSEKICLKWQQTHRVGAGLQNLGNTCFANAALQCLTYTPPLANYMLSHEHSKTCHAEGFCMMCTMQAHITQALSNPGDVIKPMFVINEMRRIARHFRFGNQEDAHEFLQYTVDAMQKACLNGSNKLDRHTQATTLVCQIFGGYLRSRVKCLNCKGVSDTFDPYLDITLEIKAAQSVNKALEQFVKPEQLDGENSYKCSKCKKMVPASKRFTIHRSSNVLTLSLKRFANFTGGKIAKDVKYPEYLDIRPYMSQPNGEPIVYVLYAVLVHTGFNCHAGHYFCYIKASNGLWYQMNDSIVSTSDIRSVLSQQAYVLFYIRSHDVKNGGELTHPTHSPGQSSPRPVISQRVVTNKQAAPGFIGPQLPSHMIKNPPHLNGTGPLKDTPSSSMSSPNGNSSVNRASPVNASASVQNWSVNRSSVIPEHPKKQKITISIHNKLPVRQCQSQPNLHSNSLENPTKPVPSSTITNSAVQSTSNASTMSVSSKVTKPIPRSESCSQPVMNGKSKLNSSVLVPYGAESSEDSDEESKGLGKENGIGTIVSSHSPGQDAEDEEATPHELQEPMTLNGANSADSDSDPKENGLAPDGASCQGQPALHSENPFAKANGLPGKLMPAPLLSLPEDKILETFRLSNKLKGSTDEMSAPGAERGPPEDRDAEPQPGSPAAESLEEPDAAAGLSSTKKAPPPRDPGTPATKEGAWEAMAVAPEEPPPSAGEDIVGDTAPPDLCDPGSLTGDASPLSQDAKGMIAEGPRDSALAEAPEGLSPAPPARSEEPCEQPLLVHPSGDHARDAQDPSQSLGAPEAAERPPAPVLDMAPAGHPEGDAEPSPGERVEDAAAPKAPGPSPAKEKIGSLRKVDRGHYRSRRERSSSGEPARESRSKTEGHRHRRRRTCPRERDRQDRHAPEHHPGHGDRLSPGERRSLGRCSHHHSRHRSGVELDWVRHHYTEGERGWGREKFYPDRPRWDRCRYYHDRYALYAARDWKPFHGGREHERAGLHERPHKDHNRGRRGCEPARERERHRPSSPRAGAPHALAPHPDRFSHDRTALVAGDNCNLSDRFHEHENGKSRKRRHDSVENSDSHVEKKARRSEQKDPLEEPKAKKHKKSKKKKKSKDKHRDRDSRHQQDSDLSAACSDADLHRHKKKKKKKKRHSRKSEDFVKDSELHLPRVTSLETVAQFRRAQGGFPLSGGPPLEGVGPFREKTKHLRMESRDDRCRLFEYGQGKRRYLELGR
In short: (§1)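 The table lists average log2 ratios of fragment over vehicle, from an unpaired t-test on global-median-normalised Spectronaut label-free quantities. Proteins with ≥2 unique peptides were used. Samples were HEK293T lysate (495 µg) treated in triplicate with fragment at 200 µM or vehicle for 3 h, then with Biotin-Ahx-Ub-VS (0.5 µM final) for 1 h, with labelled DUBs NeutrAvidin-enriched and run by diaPASEF LC-MS/MS.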

[2] = molecular target: USP46 (UniProt P62068)
In short: as §1

[3] = molecular target: T2, USP47 (UniProt Q96K76)
T2 sequence (whole entry): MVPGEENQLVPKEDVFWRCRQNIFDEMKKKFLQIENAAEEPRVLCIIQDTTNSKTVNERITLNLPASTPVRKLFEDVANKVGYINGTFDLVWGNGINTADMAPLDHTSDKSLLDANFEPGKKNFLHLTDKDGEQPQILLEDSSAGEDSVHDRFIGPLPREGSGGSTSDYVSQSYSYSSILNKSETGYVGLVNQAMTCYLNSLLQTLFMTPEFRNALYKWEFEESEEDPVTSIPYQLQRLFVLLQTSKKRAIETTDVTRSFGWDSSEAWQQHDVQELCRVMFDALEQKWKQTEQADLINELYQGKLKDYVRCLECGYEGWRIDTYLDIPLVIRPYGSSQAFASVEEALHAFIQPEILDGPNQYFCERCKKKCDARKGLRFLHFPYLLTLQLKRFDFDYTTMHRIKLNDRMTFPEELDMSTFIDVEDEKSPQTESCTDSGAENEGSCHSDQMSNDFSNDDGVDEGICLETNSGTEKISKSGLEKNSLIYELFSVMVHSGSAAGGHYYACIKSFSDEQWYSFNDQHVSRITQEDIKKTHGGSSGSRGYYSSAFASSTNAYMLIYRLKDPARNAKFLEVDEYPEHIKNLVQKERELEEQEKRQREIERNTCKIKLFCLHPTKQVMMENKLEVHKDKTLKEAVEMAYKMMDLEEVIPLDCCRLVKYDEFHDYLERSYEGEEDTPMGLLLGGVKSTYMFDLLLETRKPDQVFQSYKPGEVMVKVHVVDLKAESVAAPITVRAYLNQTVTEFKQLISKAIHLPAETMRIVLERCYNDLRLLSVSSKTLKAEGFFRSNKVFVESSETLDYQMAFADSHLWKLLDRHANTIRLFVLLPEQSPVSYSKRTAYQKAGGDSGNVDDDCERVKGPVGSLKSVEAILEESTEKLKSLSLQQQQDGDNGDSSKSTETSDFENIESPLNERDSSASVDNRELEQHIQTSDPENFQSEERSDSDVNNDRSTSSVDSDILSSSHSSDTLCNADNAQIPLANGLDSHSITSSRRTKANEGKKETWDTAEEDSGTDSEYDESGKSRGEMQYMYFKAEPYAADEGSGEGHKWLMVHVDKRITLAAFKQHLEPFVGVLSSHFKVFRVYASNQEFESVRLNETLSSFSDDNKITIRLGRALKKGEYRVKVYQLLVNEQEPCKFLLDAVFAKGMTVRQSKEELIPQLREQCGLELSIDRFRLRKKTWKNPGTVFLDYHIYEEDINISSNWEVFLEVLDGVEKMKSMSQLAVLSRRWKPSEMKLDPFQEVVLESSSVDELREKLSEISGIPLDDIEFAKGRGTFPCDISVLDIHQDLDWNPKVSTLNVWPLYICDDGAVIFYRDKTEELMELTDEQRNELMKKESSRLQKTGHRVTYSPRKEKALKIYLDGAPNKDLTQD
In short: as §1

[4] = molecular target: T3, USP48 (UniProt Q86UV5)
T3 sequence (whole entry): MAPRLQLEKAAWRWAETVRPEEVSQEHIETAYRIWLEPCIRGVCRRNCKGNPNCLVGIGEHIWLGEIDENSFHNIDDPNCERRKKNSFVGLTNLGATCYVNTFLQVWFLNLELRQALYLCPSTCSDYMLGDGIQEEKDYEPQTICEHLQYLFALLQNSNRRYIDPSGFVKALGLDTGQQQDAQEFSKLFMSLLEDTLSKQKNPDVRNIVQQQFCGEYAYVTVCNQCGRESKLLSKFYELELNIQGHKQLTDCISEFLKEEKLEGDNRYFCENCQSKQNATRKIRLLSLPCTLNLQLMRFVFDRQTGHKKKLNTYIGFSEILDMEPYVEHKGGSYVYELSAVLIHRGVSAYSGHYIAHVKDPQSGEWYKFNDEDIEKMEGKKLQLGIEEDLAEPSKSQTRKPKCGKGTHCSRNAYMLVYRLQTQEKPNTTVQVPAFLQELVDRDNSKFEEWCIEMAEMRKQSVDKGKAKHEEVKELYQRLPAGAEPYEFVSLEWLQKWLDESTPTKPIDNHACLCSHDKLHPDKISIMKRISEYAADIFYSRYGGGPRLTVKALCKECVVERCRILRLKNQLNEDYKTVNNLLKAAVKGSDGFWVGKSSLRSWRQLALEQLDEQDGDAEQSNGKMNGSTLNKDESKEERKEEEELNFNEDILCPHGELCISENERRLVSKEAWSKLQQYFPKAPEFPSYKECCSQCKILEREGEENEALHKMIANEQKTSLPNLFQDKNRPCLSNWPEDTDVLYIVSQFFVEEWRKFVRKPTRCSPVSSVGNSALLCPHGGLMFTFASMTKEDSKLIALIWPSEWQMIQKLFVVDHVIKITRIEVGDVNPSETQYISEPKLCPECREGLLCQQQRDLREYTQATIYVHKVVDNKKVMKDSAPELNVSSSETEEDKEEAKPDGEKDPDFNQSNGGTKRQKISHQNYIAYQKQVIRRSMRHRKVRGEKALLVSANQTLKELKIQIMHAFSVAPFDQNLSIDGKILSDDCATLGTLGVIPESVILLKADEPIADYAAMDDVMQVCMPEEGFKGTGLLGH
In short: as §1

[5] = molecular target: T4, USP5 (UniProt P45974)
T4 sequence (whole entry): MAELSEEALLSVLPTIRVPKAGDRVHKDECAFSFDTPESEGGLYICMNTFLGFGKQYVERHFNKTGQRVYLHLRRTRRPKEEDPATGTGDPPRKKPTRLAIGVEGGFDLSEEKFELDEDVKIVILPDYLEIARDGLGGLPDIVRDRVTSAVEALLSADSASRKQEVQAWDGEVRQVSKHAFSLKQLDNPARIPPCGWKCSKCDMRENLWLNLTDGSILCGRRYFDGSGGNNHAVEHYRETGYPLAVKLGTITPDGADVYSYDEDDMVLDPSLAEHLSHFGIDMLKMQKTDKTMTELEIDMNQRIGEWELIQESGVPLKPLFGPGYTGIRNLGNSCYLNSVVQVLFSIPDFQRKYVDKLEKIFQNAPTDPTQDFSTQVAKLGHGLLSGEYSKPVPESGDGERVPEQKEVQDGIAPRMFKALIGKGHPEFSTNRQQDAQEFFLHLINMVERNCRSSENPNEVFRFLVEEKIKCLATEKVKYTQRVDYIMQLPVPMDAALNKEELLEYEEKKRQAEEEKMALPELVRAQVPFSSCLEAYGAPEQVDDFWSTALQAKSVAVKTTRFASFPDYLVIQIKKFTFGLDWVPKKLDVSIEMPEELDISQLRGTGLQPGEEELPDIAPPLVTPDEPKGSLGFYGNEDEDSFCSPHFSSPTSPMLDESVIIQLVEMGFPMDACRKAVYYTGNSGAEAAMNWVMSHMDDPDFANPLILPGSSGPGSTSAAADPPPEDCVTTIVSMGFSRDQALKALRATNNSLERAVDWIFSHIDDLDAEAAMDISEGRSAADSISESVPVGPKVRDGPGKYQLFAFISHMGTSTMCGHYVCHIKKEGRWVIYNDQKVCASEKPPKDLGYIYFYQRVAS
In short: as §1

[6] = molecular target: USP54 (UniProt Q70EL1)
In short: as §1

[7] = molecular target: USP7 (UniProt Q93009)
In short: as §1

[8] = molecular target: T5, USP8 (UniProt P40818)
T5 sequence (whole entry): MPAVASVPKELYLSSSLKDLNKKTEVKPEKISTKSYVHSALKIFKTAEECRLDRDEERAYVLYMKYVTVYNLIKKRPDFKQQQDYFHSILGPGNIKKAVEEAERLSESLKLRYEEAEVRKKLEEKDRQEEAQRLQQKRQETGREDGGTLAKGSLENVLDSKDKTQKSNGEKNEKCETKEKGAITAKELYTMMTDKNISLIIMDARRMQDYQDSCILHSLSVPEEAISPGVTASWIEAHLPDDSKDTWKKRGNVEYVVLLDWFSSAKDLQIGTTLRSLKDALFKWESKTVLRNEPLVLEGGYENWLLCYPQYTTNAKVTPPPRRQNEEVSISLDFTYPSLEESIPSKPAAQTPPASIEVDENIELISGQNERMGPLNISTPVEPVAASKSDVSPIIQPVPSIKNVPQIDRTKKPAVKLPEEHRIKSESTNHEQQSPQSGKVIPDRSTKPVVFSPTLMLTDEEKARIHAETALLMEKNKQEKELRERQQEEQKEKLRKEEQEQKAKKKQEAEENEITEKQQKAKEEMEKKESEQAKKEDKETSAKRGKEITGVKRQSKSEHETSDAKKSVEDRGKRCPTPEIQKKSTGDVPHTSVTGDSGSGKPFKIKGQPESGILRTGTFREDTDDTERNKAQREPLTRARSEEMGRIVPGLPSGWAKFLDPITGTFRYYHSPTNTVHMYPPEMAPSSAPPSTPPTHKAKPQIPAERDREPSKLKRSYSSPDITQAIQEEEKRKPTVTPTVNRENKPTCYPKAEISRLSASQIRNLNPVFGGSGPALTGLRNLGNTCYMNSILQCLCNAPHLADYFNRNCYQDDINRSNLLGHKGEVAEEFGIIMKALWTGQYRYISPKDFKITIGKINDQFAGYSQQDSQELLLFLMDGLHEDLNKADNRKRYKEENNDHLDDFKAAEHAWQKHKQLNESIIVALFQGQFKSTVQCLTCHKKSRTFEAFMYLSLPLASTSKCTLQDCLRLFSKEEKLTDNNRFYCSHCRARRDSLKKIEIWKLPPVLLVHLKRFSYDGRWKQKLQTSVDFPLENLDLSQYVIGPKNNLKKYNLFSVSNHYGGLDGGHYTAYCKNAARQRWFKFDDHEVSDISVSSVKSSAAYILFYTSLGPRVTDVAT
In short: as §1

[9] = molecular target: USP9X (UniProt Q93008)
In short: as §1

[10] = molecular target: UniProt O00487
In short: as §1

Measured: log2 ratio of Biotin-Ahx-Ub-VS probe labelling

Sequence of USP54 (Q70EL1 whole entry): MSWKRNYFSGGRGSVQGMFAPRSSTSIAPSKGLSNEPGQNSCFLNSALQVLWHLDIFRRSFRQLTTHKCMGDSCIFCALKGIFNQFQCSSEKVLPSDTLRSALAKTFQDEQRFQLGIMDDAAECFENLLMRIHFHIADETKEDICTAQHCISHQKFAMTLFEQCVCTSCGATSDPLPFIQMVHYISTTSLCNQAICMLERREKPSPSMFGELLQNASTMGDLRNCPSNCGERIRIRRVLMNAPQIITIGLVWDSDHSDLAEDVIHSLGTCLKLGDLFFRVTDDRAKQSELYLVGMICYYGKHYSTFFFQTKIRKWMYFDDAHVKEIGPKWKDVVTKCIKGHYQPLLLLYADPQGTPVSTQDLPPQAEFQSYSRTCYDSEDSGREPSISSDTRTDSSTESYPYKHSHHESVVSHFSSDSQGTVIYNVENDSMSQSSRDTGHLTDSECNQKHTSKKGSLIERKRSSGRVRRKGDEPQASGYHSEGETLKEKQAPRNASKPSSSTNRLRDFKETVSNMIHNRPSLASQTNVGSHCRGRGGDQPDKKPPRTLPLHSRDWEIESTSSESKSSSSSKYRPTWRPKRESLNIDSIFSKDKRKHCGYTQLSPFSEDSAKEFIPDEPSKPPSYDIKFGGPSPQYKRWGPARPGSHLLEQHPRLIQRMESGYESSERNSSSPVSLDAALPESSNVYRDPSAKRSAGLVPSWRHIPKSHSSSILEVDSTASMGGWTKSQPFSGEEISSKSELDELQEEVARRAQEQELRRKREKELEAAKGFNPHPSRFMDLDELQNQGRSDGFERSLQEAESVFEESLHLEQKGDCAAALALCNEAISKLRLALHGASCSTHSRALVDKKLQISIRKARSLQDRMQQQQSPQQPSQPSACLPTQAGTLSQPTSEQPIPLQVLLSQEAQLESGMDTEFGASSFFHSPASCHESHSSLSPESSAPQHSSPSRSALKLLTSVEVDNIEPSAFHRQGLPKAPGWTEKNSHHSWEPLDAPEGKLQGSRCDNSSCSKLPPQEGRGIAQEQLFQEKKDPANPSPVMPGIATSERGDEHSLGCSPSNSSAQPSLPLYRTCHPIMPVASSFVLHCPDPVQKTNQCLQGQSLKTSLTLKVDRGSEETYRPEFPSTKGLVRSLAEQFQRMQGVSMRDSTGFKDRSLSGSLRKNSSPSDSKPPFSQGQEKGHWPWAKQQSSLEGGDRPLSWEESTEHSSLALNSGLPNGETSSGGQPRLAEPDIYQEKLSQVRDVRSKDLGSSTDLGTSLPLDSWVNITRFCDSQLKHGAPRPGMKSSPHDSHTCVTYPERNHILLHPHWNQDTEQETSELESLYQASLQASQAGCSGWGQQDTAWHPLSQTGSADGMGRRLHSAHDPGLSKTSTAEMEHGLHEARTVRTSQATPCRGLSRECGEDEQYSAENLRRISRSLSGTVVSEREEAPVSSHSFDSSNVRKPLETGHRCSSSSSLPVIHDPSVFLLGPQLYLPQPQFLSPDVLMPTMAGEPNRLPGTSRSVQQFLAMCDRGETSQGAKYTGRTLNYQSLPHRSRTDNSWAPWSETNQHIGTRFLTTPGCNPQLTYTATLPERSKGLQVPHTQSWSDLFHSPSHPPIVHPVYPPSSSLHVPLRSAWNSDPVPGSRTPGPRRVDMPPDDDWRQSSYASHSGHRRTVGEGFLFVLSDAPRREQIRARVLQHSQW
Sequence of UniProt O00487 (O00487 whole entry): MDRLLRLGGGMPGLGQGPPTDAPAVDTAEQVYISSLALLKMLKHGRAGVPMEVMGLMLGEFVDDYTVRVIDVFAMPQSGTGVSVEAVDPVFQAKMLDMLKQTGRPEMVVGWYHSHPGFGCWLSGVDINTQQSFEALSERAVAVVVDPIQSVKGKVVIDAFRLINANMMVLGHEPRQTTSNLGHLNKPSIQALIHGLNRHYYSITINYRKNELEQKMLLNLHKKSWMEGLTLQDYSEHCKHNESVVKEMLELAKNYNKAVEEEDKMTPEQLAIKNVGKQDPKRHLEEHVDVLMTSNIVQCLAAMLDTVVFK
Sequence of USP7 (Q93009 whole entry, looked up): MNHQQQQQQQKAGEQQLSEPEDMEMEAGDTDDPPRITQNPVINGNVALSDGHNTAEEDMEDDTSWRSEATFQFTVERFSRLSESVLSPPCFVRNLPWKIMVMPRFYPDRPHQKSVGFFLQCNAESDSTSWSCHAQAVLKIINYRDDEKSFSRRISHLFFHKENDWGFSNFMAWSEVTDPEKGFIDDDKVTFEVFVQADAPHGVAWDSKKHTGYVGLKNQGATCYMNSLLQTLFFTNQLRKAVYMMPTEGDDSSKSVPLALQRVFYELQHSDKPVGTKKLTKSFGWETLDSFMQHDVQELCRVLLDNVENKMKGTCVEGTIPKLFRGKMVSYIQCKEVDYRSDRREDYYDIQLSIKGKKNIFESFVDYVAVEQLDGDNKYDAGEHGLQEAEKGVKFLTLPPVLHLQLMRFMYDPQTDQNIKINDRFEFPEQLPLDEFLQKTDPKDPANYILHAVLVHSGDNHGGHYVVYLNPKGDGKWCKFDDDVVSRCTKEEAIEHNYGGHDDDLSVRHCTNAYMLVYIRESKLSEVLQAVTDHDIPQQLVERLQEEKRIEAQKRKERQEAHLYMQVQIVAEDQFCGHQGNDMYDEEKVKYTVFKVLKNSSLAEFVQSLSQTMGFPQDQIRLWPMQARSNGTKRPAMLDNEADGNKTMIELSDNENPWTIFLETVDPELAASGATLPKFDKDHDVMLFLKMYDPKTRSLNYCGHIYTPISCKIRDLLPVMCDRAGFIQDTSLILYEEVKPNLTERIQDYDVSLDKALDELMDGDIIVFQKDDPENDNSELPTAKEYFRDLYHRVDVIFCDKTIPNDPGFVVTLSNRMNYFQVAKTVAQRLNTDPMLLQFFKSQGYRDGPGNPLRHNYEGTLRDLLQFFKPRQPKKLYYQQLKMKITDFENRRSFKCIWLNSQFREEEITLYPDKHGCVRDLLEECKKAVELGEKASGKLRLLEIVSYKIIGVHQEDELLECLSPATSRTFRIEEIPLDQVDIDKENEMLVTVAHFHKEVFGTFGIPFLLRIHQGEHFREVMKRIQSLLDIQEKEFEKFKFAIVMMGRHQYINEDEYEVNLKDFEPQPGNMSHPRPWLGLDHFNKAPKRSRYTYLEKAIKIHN
Sequence of USP46 (P62068 whole entry): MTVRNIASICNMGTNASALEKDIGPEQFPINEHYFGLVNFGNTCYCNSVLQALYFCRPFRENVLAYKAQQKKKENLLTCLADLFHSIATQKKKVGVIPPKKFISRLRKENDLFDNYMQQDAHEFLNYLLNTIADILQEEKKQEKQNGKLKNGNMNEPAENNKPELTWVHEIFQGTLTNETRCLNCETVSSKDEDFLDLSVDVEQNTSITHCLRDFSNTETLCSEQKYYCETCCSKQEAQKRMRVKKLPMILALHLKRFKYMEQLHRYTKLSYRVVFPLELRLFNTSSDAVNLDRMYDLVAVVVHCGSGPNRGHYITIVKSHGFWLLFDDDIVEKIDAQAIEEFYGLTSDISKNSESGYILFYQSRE

O=C(CCl)N1CCCN(C(=O)c2ccc(Cl)cc2)CC1
inactive: [1] -0.0422 | [2] -0.129 | [3] -0.76 | [5] 0.0155 | [6] 0.842 | [8] -0.354 | [9] -0.318 | [10] 0.0259
active: [4] -1.16 | [7] -1.18
